Screens: PubChem BioAssay, National Center for Advancing Translational Sciences (NCATS)
PI5P4K alpha inh – qHTS for Inhibitors of phosphatidylinositol 5-phosphate 4-kinase (PI5P4K) | Phosphatidylinositol 5-phosphate 4-kinase type-2 alpha (Homo sapiens), P48426 | PI5P4Kalpha enzyme, ADP-Glo luminescence, 60 min; stronger effect = lower value | actives 1.2% (n = 330,000) | max response, %; active means max response of -50% or lower; inconclusive means between -30% and -50%; inactive means -30% or higher; further: value at the top dose of about 77 µM; on the % scale 0 is the no-effect control and ±100 the full control effect
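Compounds were pin-transferred onto PI5P4Kalpha and substrate in HEPES pH 7.4 buffer with EGTA, CHAPS and 5% DMSO. ATP (5 microM final) started the reaction, which ran 60 minutes at room temperature before ADP-Glo detection.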
PI4K2A block – qHTS for small molecular inhibitors of PI4K2A. Phosphatidylinositol 4-kinase type 2-alpha (Homo sapiens), Q9BTU6. purified PI4K2A, ADP-Glo luminescence, 1 h; stronger effect = lower value. activity change, negative = inhibition, % at 76.9 µM. actives 0.13% (n = 420,000). AID 1346378, 2018; in the data active means activity change below about -50%; inconclusive means mostly about -30% to -49%;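 further: -100% = wells without enzyme as full effect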
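Compounds are screened against recombinant PI4K2A using PI as substrate and ATP, the latter dispensed at 300 microM. Reactions run one hour at ambient temperature before ADP-Glo detection; full inhibition defined by wells lacking enzyme.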
DRD3 agonist – qHTS of D3 Dopamine Receptor Agonist: qHTS. AID 652048, 2013. max activation, %. D3R DiscoveRx beta-arrestin cells, luminescence, 90 min. actives 0.58% (n = 410,000); in the data active means max activation above about 30%; further: 0% is about no effect
Target sequence (P35462 whole entry, looked up): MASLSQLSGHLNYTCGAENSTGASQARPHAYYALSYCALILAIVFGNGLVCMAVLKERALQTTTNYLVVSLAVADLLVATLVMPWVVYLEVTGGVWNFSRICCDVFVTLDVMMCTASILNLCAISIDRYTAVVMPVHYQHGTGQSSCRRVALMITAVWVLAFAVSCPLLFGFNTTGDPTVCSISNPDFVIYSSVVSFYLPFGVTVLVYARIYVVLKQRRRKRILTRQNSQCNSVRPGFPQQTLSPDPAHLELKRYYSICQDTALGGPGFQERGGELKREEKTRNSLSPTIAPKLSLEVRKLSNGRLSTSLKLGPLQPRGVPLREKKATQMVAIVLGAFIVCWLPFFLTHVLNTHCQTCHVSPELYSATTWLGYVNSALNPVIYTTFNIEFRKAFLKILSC
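Cells at 1500/well, incubated overnight, then treated with pinned compounds (dopamine as control) for 90 min at 37 degrees C. DiscoveRx reagent added for 30 - 60 minutes at room temperature; luminescence read.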
LDHA block – qHTS assay for inhibitors of human lactate dehydrogenase | actives 0.15% (n = 480,000) | activity change, % (values are at about 110 or 230 µM) | purified LDHA, NADH/diaphorase-resazurin fluorescence; stronger effect = lower value; in the data active means activity change below about -30%; inconclusive means mostly about -25% to -30%;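 further: plate controls were DMSO wells for no effect and wells without enzyme for full effect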
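Human LDH5 at 2 nM final in Tris HCl pH 7.4 with 0.06 mM NADH and 0.2 mM pyruvate, reacted 5 minutes at room temperature. Remaining NADH coupled via diaphorase/resazurin; resorufin fluorescence read at 0 and 20 minutes, normalized to enzyme-free and DMSO wells.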
D3 antag – qHTS of D3 Dopamine Receptor Antagonist: qHTS; actives 2.5% (n = 360,000); D(3) dopamine receptor (Homo sapiens), P35462; max response, negative = inhibition, %; D3R cells, DiscoveRx beta-arrestin luminescence, antagonist mode; stronger effect = lower value; in the data active means max response below about -50%; inconclusive means no clear call, values can overlap the other calls; further: on the % scale 0 is the no-effect control and ±100 the full control effect
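Cells expressing the human receptor were seeded at 1500 cells/well, incubated overnight at 37 degrees C in 5% CO2, then exposed to library compounds with dopamine controls for 90 minutes at 37 degrees C before luminescent detection.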
Starred values were filed as active, the others as inactive; ? = inconclusive; . = no result shown. Most compounds without a hit are left out; they make up all but 3.3% or so of the library.

SMILES	PI5P4K alpha inh	PI4K2A block	DRD3 agonist	LDHA block	D3 antag
COc1cc(/C=C/C(=O)Oc2ccc(-c3ccc(C)cc3)cc2)ccc1OCC#N	.	.	.	0	.
Cc1cc(C)c(OCCCCNCc2ccccc2)c(Cl)c1	.	8	-59	-20	-76*
CCN(CC)C(=O)CN(C)C(=O)c1cc2cc(F)ccc2[nH]1	.	.	.	2	.
Brc1ccc(C=Nc2ccccc2Cc2ccccc2)cc1	.	.	.	-1	.
CCOC(=O)N1CCN(S(=O)(=O)c2cc(C(C)C)c(C)cc2OCC)CC1	.	.	.	-3	.
C#CCOCCOCCOCCNc1nc(N2CCN(C(=O)CCCCCCCCCCNC(=O)[C@H](CCCCN)n3cc(C[C@@H](C)CC)nn3)CC2)nc(N2CCN(C(=O)CCCCCCCCCCNC(=O)[C@H](CCCCN)n3cc(C[C@@H](C)CC)nn3)CC2)n1	-52*	-3	-18	1	-51*
O=[N+]([O-])c1ccc(O)c(/C=N/Nc2ccccn2)c1	-2	-5	-12	-3	-70*
CN(C)CCCSc1nc(N2CCOCC2)c2c(c1C#N)CCCC2	.	.	.	-9	.
Cc1cc(N/N=C/c2c(O)ccc3ccccc23)nc(NCc2ccccc2)n1	.	.	.	14	.
COc1ccc(C(=O)NC(=S)NNC(=O)c2ccccc2O)cc1	6	4	38*	-2	17
COc1cc(/C=C/C=C2/CC/C(=C/C=C/c3ccc(O)c(OC)c3)C2=O)ccc1O	-93*	?	1	18	-3
O=C(N=Nc1c(O)[nH]c2ccc(F)cc12)c1ccc(NS(=O)(=O)c2cccs2)cc1	-15	7	-11	-3	-6
OC(CSc1c(Cl)cccc1Cl)CN1CCN(c2ccccc2F)CC1 (stereo not given)	.	0	20	1	-56*
Brc1ccccc1-c1nc(-c2ccccn2)no1	.	.	.	-9	.
Cc1ccccc1/C=C/C(=O)c1ccco1	.	.	.	0	.
CC1(C(=O)Nc2ccc3c(c2)OCCO3)CSCC(=O)N1C1CCN(Cc2ccccc2)CC1 (stereo not given)	3	-2	-17	3	-61*
Cc1c(C)n(C)c2ccc(C(=O)NCCCN3CCCCC3)cc12	2	1	-2	0	2
O=C(CNC(=O)c1cccc(Br)c1)N/N=C/c1cccs1	6	3	-12	-9	-13
COc1ccc(CN2CCN(Cc3c[nH]c4ccccc34)CC2)cc1	-2	-1	-19	-34*	?
Fc1ccc(CNC(=S)Nc2ccc3ccccc3c2)cc1	.	.	.	2	.
Oc1ccc(/C=N/Nc2nccnc2Cl)c(O)c1	-9	-67*	7	9	3
O=C1S/C(=C\c2ccc(O)c([N+](=O)[O-])c2)C(=O)N1Cc1cccc([N+](=O)[O-])c1	-78*	2	10	-10	1
CC(C)c1c(C(=O)N/N=C/c2cccc(OCc3ccccc3)c2)nnn1-c1nonc1N	2	0	40*	-15	45
CCOC(=O)N=Nc1c(O)n(CC(=O)OC)c2ccccc12	-3	-20	3	-3	6
CC(/C=N\NC(=O)CSc1nnc(-c2ccc(Br)cc2)n1-c1ccccc1)=C\c1ccco1	.	-3	.	.	.
SMILES	PI5P4K alpha inh	PI4K2A block	DRD3 agonist	LDHA block	D3 antag
CC(CCCN(C)C)C(Cc1ccccc1)c1ccccc1 (stereo not given)	20	0	-9	-1	-69*
Cc1ccc(/C=C(\C#N)C(=O)Nc2c(C)cccc2C)s1	.	0	-10	-17	-80*
O=C(/C=C/c1ccc(Cl)cc1)Nc1cccc(OC(F)F)c1	.	.	.	7	.
COC(=O)[C@@]12C[C@@H](CC(=O)N3CCOCC3)C(=O)N(Cc3ccc4c(c3)OCO4)C1=CCC(C)(C)C2	2	-3	35*	0	?
CCOC(=O)N1CCN(c2cc(C(=O)O)c3cc(NC(=O)CC(C)C)ccc3n2)CC1	.	.	.	40	.
CCCN1CCC(C(=O)NC(c2ccc(Cl)cc2)c2ccsc2)CC1 (stereo not given)	-2	-11	-14	-3	-56*
COc1cc(OC)c(C2=CCN(S(=O)(=O)N3CCCC(C)C3)CC2)c(OC)c1 (stereo not given)	.	.	.	11	.
CC(O)(c1ccc(F)c(F)c1)c1nc(-c2ccc3ccccc3c2)cs1 (stereo not given)	7	0	-9	1	-56*
CN1CCN(S(=O)(=O)c2ccc(NC(=S)NC(=O)c3ccc(Cl)cc3)cc2)CC1	-51*	1	7	-7	8
Cc1nn(-c2ccccc2)c(Cl)c1C(=O)N1CCN(c2ncnc3c2cnn3-c2ccccc2)CC1	3	13	41*	-6	-10
CCc1ccccc1N(CC(=O)NCc1ccco1)C(=O)c1snc(C(N)=O)c1N	-25	-13	-9	-2	-55*
Cc1ccc(-n2c(SCC(=O)c3ccc(F)cc3)nnc2-c2cccnc2)cc1	.	5	.	.	.
CSc1cccc(NC(=O)/C=C/c2ccco2)c1	-58*	-30	-1	-2	6
C/C(=N/NC(=O)c1ccc2c(c1)OCO2)c1ccc(Br)s1	-11	-2	-4	-33*	0
O=C(OC1CCOC1=O)c1ccc([N+](=O)[O-])cc1Cl (stereo not given)	.	.	.	-1	.
COc1cc(/C=N/Nc2ccc(Cl)nn2)cc(OC)c1O	0	0	3	0	6
CCOc1ccc2[nH]c(=O)c(CN(Cc3cccs3)Cc3nnnn3C(C)(C)CC)cc2c1	.	-1	31*	-3	21
CC1CCCN(CCOc2ccc(Br)cc2)C1 (stereo not given)	-6	-8	-33	-8	-99*
COc1cc(/C=C2/C(=O)NN(c3cccc(Cl)c3)C2=O)cc(OC)c1O	?	-23	2	11	20
COc1cnc(-c2ccccn2)nc1Sc1ccccc1Cl	.	-3	-8	-2	-68*
CCN(CC)C(=O)Cn1cc(S(=O)(=O)CC(=O)Nc2cc(C)on2)c2ccccc21	-1	0	-6	-2	-51*
CCOC(=O)N1CCN(C/C(C)=C/c2ccccc2)CC1	.	13	-10	?	?
